From the supplement of paper PMC6992640

system: HCI01 (cells of a triple-negative basal-like breast cancer xenograft); experiment: cell viability of combination (% of vehicle); higher = less cytotoxic; conditions: 1 µM; 72 h; partner dose: 10 nM
Description: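 PDX cells were treated for 72 h with each drug at 1 µM plus afatinib (10 nM; 1 µM for WHIM30). Luciferase viability is expressed as percent of vehicle.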

**Q.** How did the “cell viability of combination” value turn out when CC(Oc1cc(-c2cnn(C3CCNCC3)c2)cnc1N)c1c(Cl)ccc(F)c1Cl [(R)-Crizotinib] + CN(C)C/C=C/C(=O)Nc1cc2c(Nc3ccc(F)c(Cl)c3)ncnc2cc1O[C@H]1CCOC1 [Afatinib] was run?
**A.** 66

**Q.** CCC(NC(=O)C(C)NC)C(=O)N1CC(O)CC1Cc1c(-c2[nH]c3cc(F)ccc3c2CC2CC(O)CN2C(=O)C(CC)NC(=O)C(C)NC)[nH]c2cc(F)ccc12 (stereo unspecified) + CN(C)C/C=C/C(=O)Nc1cc2c(Nc3ccc(F)c(Cl)c3)ncnc2cc1O[C@H]1CCOC1 [Afatinib] was tested. Which “cell viability of combination” value did it give?
**A.** 42.3

**Q.** Which “cell viability of combination” value does the source give for CC1=CC(=O)c2ccccc2C1=O [Menadione] + CN(C)C/C=C/C(=O)Nc1cc2c(Nc3ccc(F)c(Cl)c3)ncnc2cc1O[C@H]1CCOC1 [Afatinib] here?
**A.** 55.8

**Q.** Which “cell viability of combination” value does the source give for COC(=O)C12CCC(C)(C)CC1C1C(=O)C=C3C4(C)C=C(C#N)C(=O)C(C)(C)C4CCC3(C)C1(C)CC2 (stereo unspecified) [Bardoxolone methyl] + CN(C)C/C=C/C(=O)Nc1cc2c(Nc3ccc(F)c(Cl)c3)ncnc2cc1O[C@H]1CCOC1 [Afatinib] here?
**A.** 53.5

**Q.** CC(C)(C)c1ccc(C(O)CCCN2CCC(C(O)(c3ccccc3)c3ccccc3)CC2)cc1 (stereo unspecified) [Terfenadine] + CN(C)C/C=C/C(=O)Nc1cc2c(Nc3ccc(F)c(Cl)c3)ncnc2cc1O[C@H]1CCOC1 [Afatinib] was tested. Which “cell viability of combination” value did it give?
**A.** 52.8

**Q.** CC(NCCCc1cccc(C(F)(F)F)c1)c1cccc2ccccc12.Cl (stereo unspecified) [Cinacalcet HCl] + CN(C)C/C=C/C(=O)Nc1cc2c(Nc3ccc(F)c(Cl)c3)ncnc2cc1O[C@H]1CCOC1 [Afatinib] was tested. Which “cell viability of combination” value did it give?
**A.** 58.1

**Q.** How did the “cell viability of combination” value turn out when CC(O)C(=O)O.CC(O)C(=O)O.CN1CCN(c2ccc3c(c2)NC(=C2C(=O)N=c4cccc(F)c4=C2N)N3)CC1 [Dovitinib Dilactic acid] + CN(C)C/C=C/C(=O)Nc1cc2c(Nc3ccc(F)c(Cl)c3)ncnc2cc1O[C@H]1CCOC1 [Afatinib] was run?
**A.** 42.3

**Q.** With CC(C)CC(NC(=O)C(NC(=O)c1cccc(-c2ccccc2)n1)C(C)O)B(O)O (stereo unspecified) + CN(C)C/C=C/C(=O)Nc1cc2c(Nc3ccc(F)c(Cl)c3)ncnc2cc1O[C@H]1CCOC1 [Afatinib] as the molecule, how does the “cell viability of combination” value read?
**A.** 34.1

**Q.** How did the “cell viability of combination” value turn out when COc1cc2nccc(Oc3ccc(NC(=O)Nc4cc(C)on4)c(Cl)c3)c2cc1OC [Tivozanib (AV-951)] + CN(C)C/C=C/C(=O)Nc1cc2c(Nc3ccc(F)c(Cl)c3)ncnc2cc1O[C@H]1CCOC1 [Afatinib] was run?
**A.** 43.9

**Q.** For CCN(CC)CCNC(=O)c1c(C)[nH]c(C=C2C(=O)Nc3ccc(F)cc32)c1C.O=C(O)CC(O)C(=O)O [Sunitinib malate] + CN(C)C/C=C/C(=O)Nc1cc2c(Nc3ccc(F)c(Cl)c3)ncnc2cc1O[C@H]1CCOC1 [Afatinib], which “cell viability of combination” value is on record?
**A.** 42

**Q.** With CC[C@@H]1/C=C(\C)C[C@H](C)C[C@H](OC)[C@H]2O[C@@](O)(C(=O)C(=O)N3CCCC[C@H]3C(=O)O[C@H](/C(C)=C/[C@@H]3CC[C@H](Cl)[C@H](OC)C3)[C@H](C)[C@@H](O)CC1=O)[C@H](C)C[C@@H]2OC [Pimecrolimus] + CN(C)C/C=C/C(=O)Nc1cc2c(Nc3ccc(F)c(Cl)c3)ncnc2cc1O[C@H]1CCOC1 [Afatinib] as the molecule, how does the “cell viability of combination” value read?
**A.** 51.2

**Q.** How did the “cell viability of combination” value turn out when CC1(C)Cc2c(-c3ccccc3)c(-c3ccc(Cl)cc3)c(CC(=O)O)n2C1 [Licofelone] + CN(C)C/C=C/C(=O)Nc1cc2c(Nc3ccc(F)c(Cl)c3)ncnc2cc1O[C@H]1CCOC1 [Afatinib] was run?
**A.** 66.1

**Q.** For Cc1ccc(-n2[nH]c(C)c(NN=C3C=CC=C(c4cccc(C(=O)O)c4)C3=O)c2=O)cc1C [Eltrombopag] + CN(C)C/C=C/C(=O)Nc1cc2c(Nc3ccc(F)c(Cl)c3)ncnc2cc1O[C@H]1CCOC1 [Afatinib], which “cell viability of combination” value is on record?
**A.** 52.9

**Q.** How did the “cell viability of combination” value turn out when CC(C)(C)c1ccc(C(=O)CCCN2CCC(OC(c3ccccc3)c3ccccc3)CC2)cc1 [Ebastine] + CN(C)C/C=C/C(=O)Nc1cc2c(Nc3ccc(F)c(Cl)c3)ncnc2cc1O[C@H]1CCOC1 [Afatinib] was run?
**A.** 48.2

**Q.** With COCCOC(=O)C1=C(C)NC(C)=C(C(=O)OCC=Cc2ccccc2)C1c1cccc([N+](=O)[O-])c1 (stereo unspecified) [Cilnidipine] + CN(C)C/C=C/C(=O)Nc1cc2c(Nc3ccc(F)c(Cl)c3)ncnc2cc1O[C@H]1CCOC1 [Afatinib] as the molecule, how does the “cell viability of combination” value read?
**A.** 48.9

**Q.** COc1ccc2cc1Oc1ccc(cc1)CC1c3c(cc4c(c3Oc3cc5c(cc3OC)CCN(C)C5C2)OCO4)CCN1C (stereo unspecified) [Cepharanthine] + CN(C)C/C=C/C(=O)Nc1cc2c(Nc3ccc(F)c(Cl)c3)ncnc2cc1O[C@H]1CCOC1 [Afatinib] was tested. Which “cell viability of combination” value did it give?
**A.** 48.5

**Q.** C=C1C(=CC=C2CCCC3(C)C2CCC3C(C)CCCC(C)C)CC(O)CC1O (stereo unspecified) [Alfacalcidol] + CN(C)C/C=C/C(=O)Nc1cc2c(Nc3ccc(F)c(Cl)c3)ncnc2cc1O[C@H]1CCOC1 [Afatinib] was tested. Which “cell viability of combination” value did it give?
**A.** 42.1

**Q.** Which “cell viability of combination” value does the source give for CCCCCCCCCCCCCCCCOP(=O)([O-])OCC[N+](C)(C)C [Miltefosine] + CN(C)C/C=C/C(=O)Nc1cc2c(Nc3ccc(F)c(Cl)c3)ncnc2cc1O[C@H]1CCOC1 [Afatinib] here?
**A.** 56.7

**Q.** Which “cell viability of combination” value does the source give for CC1CC(=O)NN=C1c1ccc(NN=C(C#N)C#N)cc1 (stereo unspecified) [Levosimendan] + CN(C)C/C=C/C(=O)Nc1cc2c(Nc3ccc(F)c(Cl)c3)ncnc2cc1O[C@H]1CCOC1 [Afatinib] here?
**A.** 52.7

**Q.** CNCCC(Oc1ccc(C(F)(F)F)cc1)c1ccccc1.Cl (stereo unspecified) [Fluoxetine HCl] + CN(C)C/C=C/C(=O)Nc1cc2c(Nc3ccc(F)c(Cl)c3)ncnc2cc1O[C@H]1CCOC1 [Afatinib] was tested. Which “cell viability of combination” value did it give?
**A.** 46.4

**Q.** For CO[C@H]1/C=C/O[C@@]2(C)Oc3c(C)c(O)c4c(O)c(c(/C=N/N5CCN(C6CCCC6)CC5)c(O)c4c3C2=O)NC(=O)/C(C)=C\C=C\[C@H](C)[C@H](O)[C@@H](C)[C@@H](O)[C@@H](C)[C@H](OC(C)=O)[C@@H]1C [Rifapentine] + CN(C)C/C=C/C(=O)Nc1cc2c(Nc3ccc(F)c(Cl)c3)ncnc2cc1O[C@H]1CCOC1 [Afatinib], which “cell viability of combination” value is on record?
**A.** 56.2

**Q.** Which “cell viability of combination” value does the source give for C=CC(=O)Nc1cc(Nc2nccc(-c3cn(C)c4ccccc34)n2)c(OC)cc1N(C)CCN(C)C + CN(C)C/C=C/C(=O)Nc1cc2c(Nc3ccc(F)c(Cl)c3)ncnc2cc1O[C@H]1CCOC1 [Afatinib] here?
**A.** 40

**Q.** How did the “cell viability of combination” value turn out when COc1cccc2c1C(=O)c1c(O)c3c(c(O)c1C2=O)CC(O)(C(=O)CO)CC3OC1CC(N)C(O)C(C)O1.Cl (stereo unspecified) [Doxorubicin (Adriamycin) HCl] + CN(C)C/C=C/C(=O)Nc1cc2c(Nc3ccc(F)c(Cl)c3)ncnc2cc1O[C@H]1CCOC1 [Afatinib] was run?
**A.** 49.5

**Q.** How did the “cell viability of combination” value turn out when CN1CCCC1CCOC(C)(c1ccccc1)c1ccc(Cl)cc1.O=C(O)C=CC(=O)O (stereo unspecified) [Clemastine Fumarate] + CN(C)C/C=C/C(=O)Nc1cc2c(Nc3ccc(F)c(Cl)c3)ncnc2cc1O[C@H]1CCOC1 [Afatinib] was run?
**A.** 54.6

**Q.** With CC(C)Nc1cc(-c2c[nH]c(C(=O)NC(CO)c3cccc(Cl)c3)c2)c(Cl)cn1 (stereo unspecified) + CN(C)C/C=C/C(=O)Nc1cc2c(Nc3ccc(F)c(Cl)c3)ncnc2cc1O[C@H]1CCOC1 [Afatinib] as the molecule, how does the “cell viability of combination” value read?
**A.** 50.7

**Q.** For CNCCCC12CCC(c3ccccc31)c1ccccc12.Cl [Maprotiline HCl] + CN(C)C/C=C/C(=O)Nc1cc2c(Nc3ccc(F)c(Cl)c3)ncnc2cc1O[C@H]1CCOC1 [Afatinib], which “cell viability of combination” value is on record?
**A.** 55.1
